This is an account of results in PubChem BioAssay.

Activity calls are given as the source filed them. Unless noted, how the calls were made is not given here.

Assay [1] can be described thus: anti-His antibody binders, primary screen, artefact control for SMM control protein annotation, biochemical, small-molecule microarray, 635 nm fluorescence (AID 1128).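 Further: score merges feature fluorescence with signal-to-noise for each printed compound spot.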 Particulars: anti-His Alexa647 antibody binding, higher = more signal.
The test system of assay [2] is Human papillomavirus type 1a E7 protein (residues 1-88). Description: HPV1a E7 small-molecule binders, primary screen, biochemical, small-molecule microarray, residues 1-88, 635 nm (AID 1129). As to conditions: small-molecule microarray binding, fluorescence 635 nm; higher = more signal.
Assay [3] addresses Focal adhesion kinase 1 (Homo sapiens) (UniProt Q05397). The assay is described as follows: small-molecule microarray binders of FAK, primary screen, biochemical, 635/667 nm fluorescence, BSA, DTT (AID 1130).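 Further: composite of spot emission at 667 nm and signal to noise over triplicate slides.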 As to conditions: PTK2 binding, 635 nm fluorescence, higher = more signal.
Assay [4] concerns Fibrinogen (Alexa647-labelled). The assay is described as follows: fibrinogen binders on compound microarrays, profiling panel, artefact control for SMM control-protein annotation, biochemical, small-molecule microarray, 635/667 nm fluorescence (AID 1131).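 Further: z-score merges 667 nm fluorescence with per-spot signal-to-noise over triplicate slides.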 Particulars: fibrinogen-A647 binding fluorescence, higher = more signal.
Assay [5] addresses Follistatin (Homo sapiens) (UniProt P19883). The assay is described as follows: follistatin binders on small-molecule microarrays, primary screen, biochemical, small-molecule microarray, 635/667 nm fluorescence (AID 1132). As to conditions: FST binding, 635 nm fluorescence, higher = more signal.
In assay [6] the target is Fibroblast growth factor 2 (Homo sapiens) (UniProt P09038). The assay is described as follows: FGF2 binders on small-molecule microarrays, primary screen, biochemical, small-molecule microarray, 635/667 nm fluorescence (AID 1133). As to conditions: small-molecule microarray binding, FGF2, fluorescence 635/667; higher = more signal.
The nature of assay [7]: mitochondrial membrane potential change in A549 cells, profiling panel, cell-based, JC-1 fluorescence, basal, 24 h, 100 nL (AID 1138).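 Further: A549 lung adenocarcinoma cells under basal conditions with no added stimulus; test concentration not given here.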 As to conditions: higher = more signal.
In assay [8] the test system is Lefty1. Description: Lefty1 binders on small-molecule microarrays, primary screen, biochemical, small-molecule microarray, 635/667 nm fluorescence (AID 1139). As to conditions: small-molecule microarray binding, fluorescence 635/667; higher = more signal.
The test system of assay [9] is wheat germ agglutinin (Triticum aestivum), Alexa647-labelled. The assay is described as follows: wheat germ agglutinin binders on compound microarrays, profiling panel, artefact control for SMM control-protein annotation, biochemical, small-molecule microarray, 635/667 nm fluorescence (AID 1140).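 Further: score merges 667 nm feature emission with signal to noise over triplicate slides.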 As to conditions: WGA-A647 binding, 635 nm fluorescence, higher = more signal.

The target in assay [10] is Luciferin 4-monooxygenase (Photinus pyralis) (UniProt P08659). The assay is described as follows: firefly luciferase enzyme inhibitors, primary screen, biochemical, luminescence, purified enzyme, 2006 set (AID 1141).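 Further: cell-free assay with purified firefly luciferase at 100 ng per well in PBS; test concentration not given here.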 Particulars: SteadyGlo luminescence, 30 min, higher = more signal, called active from +8 up or from −8 down.
Assay [11] has as its system Wnt5a (protein binding on small-molecule microarray). Description: Wnt5a binders on small-molecule microarray, primary screen, biophysical, 635/667 nm fluorescence (AID 1142).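 Further: fluorescence read at 667 nm with signal to noise per printed feature.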 As to conditions: 635 nm fluorescence, higher = more signal.
The nature of assay [12]: cell viability in Huh7 cells, primary screen, cytotoxicity control for HCV replication inhibitor project, CellTiter-Glo luminescence, basal, 48 h (AID 1143).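 Further: Huh7 hepatoma cells carrying a hepatitis C replication reporter with no stimulus; test concentration not given here.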 As to conditions: Huh7 HCV replicon, higher = more signal, called active from +8 up or from −8 down. Background: Cellular ATP, detected with luciferase, serves as a proxy for viable cell number.
Assay [13] can be described thus: P. aeruginosa biofilm formation inhibitors, primary screen, PAO1 strain, BacTiter-Glo luminescence, LB-PBS (AID 1144). Particulars: 12 h, higher = more signal.
Assay [14] can be described thus: CREB reporter modulators without forskolin, primary screen, cell-based, PC12, CRE-LacZ reporter, unstimulated (AID 1145). Particulars: no forskolin, luminescence, 4.5 h, higher = more signal, called active from +8 up or from −8 down.
Assay [15] can be described thus: CREB reporter modulators under forskolin, primary screen, cell-based, PC12, CRE-LacZ reporter, forskolin-stimulated (AID 1146).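 Further: PC12 cells with 6xCRE LacZ reporter stimulated by forskolin 10 µM; beta-galactosidase reporter signal reflecting CREB driven transcription.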 Particulars: luminescence, 4.5 h, higher = more signal, called active from +8 up or from −8 down.
Assay [16] addresses Streptavidin (Streptomyces avidinii) (UniProt P22629). The assay is described as follows: streptavidin binders on small-molecule microarray, primary screen, artefact control for SMM compound annotation, biophysical, 635/667 nm fluorescence (AID 1147).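 Further: signal reflects streptavidin binding to arrayed compounds as a control protein.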 As to conditions: streptavidin binding, higher = more signal.
Assay [17] in a line: small-molecule binders of probe aInhba, primary screen, biochemical, small-molecule microarray, 635/667 nm fluorescence (AID 1148).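 Further: score merges 667nm spot fluorescence with signal-to-noise for antibody binding to printed compounds.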 As to conditions: higher = more signal.
Assay [18] deals with Torsin-1A (Homo sapiens) (UniProt O14656). Description: torsin A binders from cell lysate, primary screen, small-molecule microarray, wild-type, 635/667 nm (AID 1149). As to conditions: COS7 hTOR1A-WT lysate, 635 nm fluorescence, higher = more signal.
The target is the same in assay [19]. The assay is described as follows: small-molecule binders of mutant TOR1A in lysate, primary screen, cell lysate, small-molecule microarray, COS7 lysate, 635/667 nm fluorescence (AID 1150).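 Further: score pools 667 nm emission and signal to noise measuring lysate protein binding.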 As to conditions: COS7 hTOR1A mutant lysate, 635 nm fluorescence, higher = more signal.
In assay [20] the test system is Sonic hedgehog protein (Shh). The assay is described as follows: small-molecule binders of Shh protein, primary screen, biochemical, small-molecule microarray, 635/667 nm fluorescence (AID 1151).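 Further: Shh protein binding to compounds spotted on small-molecule microarray slides; score combines spot fluorescence intensity with signal-to-noise across triplicate slides.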 Particulars: small-molecule microarray binding, 635 nm fluorescence; higher = more signal.

Torsin-1A (Homo sapiens), sequence (O14656 whole entry, looked up): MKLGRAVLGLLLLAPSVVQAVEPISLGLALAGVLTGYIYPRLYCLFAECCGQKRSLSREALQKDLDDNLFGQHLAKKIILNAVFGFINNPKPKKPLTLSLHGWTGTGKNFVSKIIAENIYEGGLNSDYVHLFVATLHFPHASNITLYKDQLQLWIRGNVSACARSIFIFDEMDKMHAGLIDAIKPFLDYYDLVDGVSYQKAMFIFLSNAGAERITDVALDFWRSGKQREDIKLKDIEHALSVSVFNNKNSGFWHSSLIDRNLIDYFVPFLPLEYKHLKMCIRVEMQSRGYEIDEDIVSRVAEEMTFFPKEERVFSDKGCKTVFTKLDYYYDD
Follistatin (Homo sapiens), sequence (P19883 whole entry, looked up): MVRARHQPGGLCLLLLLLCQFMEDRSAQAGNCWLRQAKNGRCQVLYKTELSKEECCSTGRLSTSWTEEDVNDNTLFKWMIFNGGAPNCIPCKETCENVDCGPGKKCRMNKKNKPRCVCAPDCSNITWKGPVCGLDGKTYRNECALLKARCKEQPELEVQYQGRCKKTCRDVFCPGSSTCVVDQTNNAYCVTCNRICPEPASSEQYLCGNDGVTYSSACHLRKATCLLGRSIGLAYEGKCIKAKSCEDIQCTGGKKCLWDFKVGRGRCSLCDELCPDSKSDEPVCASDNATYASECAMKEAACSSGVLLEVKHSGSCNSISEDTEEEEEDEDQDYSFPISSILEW
Streptavidin (Streptomyces avidinii), sequence (P22629 whole entry, looked up): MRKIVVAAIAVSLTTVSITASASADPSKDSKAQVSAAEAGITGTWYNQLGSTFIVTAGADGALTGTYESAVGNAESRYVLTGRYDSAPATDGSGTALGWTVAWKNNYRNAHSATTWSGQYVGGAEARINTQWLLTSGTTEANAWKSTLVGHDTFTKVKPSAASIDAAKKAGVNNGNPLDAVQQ
Luciferin 4-monooxygenase (Photinus pyralis), sequence (P08659 whole entry, looked up): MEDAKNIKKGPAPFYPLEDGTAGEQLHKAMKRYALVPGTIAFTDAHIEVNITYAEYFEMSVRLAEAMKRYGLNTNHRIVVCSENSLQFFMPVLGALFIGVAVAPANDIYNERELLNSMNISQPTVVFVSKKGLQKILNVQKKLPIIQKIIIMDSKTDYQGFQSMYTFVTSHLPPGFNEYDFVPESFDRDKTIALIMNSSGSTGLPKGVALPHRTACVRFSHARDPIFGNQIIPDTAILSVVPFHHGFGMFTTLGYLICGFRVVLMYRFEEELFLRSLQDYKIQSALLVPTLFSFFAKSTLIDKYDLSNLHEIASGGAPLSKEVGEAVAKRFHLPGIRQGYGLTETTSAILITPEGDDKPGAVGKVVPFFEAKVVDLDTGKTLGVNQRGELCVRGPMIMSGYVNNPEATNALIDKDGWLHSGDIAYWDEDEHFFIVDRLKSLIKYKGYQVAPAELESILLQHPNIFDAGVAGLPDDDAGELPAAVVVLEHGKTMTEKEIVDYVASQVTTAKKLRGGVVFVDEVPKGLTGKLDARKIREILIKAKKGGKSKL
Fibroblast growth factor 2 (Homo sapiens), sequence (P09038 whole entry, looked up): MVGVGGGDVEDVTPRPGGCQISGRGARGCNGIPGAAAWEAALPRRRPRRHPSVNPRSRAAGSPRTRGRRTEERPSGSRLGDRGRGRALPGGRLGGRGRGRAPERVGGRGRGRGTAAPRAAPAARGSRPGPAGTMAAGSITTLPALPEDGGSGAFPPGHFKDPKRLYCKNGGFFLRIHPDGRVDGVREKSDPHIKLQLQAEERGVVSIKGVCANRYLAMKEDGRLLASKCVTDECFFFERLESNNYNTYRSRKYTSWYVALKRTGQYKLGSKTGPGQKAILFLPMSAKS
Focal adhesion kinase 1 (Homo sapiens), sequence (Q05397 whole entry, looked up): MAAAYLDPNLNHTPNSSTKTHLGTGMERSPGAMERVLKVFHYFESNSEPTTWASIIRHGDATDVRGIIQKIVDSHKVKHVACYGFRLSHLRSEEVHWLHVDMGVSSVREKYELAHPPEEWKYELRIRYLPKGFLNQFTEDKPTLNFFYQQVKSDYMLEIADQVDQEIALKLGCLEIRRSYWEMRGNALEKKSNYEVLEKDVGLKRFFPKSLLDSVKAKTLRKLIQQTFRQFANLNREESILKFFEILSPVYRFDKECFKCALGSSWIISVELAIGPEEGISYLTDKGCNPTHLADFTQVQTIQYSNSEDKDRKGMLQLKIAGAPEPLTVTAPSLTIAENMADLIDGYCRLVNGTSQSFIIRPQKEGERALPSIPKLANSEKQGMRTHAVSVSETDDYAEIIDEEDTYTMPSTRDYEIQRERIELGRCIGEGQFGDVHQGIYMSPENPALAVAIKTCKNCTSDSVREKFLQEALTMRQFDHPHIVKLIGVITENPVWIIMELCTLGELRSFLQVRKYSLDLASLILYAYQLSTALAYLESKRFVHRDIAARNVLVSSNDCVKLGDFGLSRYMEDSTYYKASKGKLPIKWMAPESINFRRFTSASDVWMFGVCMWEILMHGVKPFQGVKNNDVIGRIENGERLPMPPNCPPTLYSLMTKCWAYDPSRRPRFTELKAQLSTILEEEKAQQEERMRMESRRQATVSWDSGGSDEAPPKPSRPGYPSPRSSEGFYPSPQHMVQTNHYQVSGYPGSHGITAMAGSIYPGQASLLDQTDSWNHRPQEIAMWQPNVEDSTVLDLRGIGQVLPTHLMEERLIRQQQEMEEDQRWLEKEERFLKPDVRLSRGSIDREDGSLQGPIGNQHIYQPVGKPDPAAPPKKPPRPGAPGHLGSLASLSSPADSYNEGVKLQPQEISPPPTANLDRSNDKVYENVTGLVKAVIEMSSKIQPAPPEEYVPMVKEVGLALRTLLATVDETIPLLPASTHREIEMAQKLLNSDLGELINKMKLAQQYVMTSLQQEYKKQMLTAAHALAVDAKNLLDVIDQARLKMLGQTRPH

For the compound `C[N+](C)(C)CCCCNC(=O)[C@H]1C[C@H]2C(=O)NCC(=O)N2[C@H]1c1ccc(O)cc1`, the composite z-score was 3.01 in assay [1]; 0.241 in assay [2]; -0.169 in assay [3]; -0.0907 in assay [4]; 1.41 in assay [5]; 1.91 in assay [6]. Also, the composite z-score is 1.49 in [8]; -0.287 in assay [9]; 0.442 in assay [11]; 0.158 in assay [16]; 0.106 in assay [17]; 0.979 in assay [18]. For the same compound, the results for the composite z-score in assay [19] and in [20] were 0.672 and 2.14, respectively. The z-score in assay [7] is 0.244; in [10], -0.367 (inactive); in assay [12], 0.215 (inactive); in assay [13], -0.895 (inactive); in [14], -0.398 (inactive); in assay [15], -0.501 (inactive).
`Cc1ccc(S[C@]2(C(=O)NCCN3CCOCC3)CC(=O)N(C3Cc4ccccc4C3)[C@@H]2c2ccc(CO)cc2)cc1`: the composite z-score in assay [1] is 1.22; in [2] it was 0.0419; in assay [3], 0.82; in assay [4] it was -0.778; in [5], -0.135; in assay [6], -0.592. Further, the composite z-score in [8] is -1.47; in assay [9], -0.278; in assay [11], -0.2; in assay [16] it was -0.994; in assay [17], -0.125; in [18], 0.0023. The composite z-score in assay [19] is 0.206; in assay [20] it was -0.393. The z-score in assay [7] is 0.161; in [10], 0.54 (inactive); in [12] it was -0.73 (inactive); in assay [13], -0.396 (inactive); in assay [14], -0.152 (inactive); in assay [15], 1.3 (inactive).
As to `COC(=O)C(CC#Cc1ccc2c(c1)[C@]1(C(=O)N2)[C@H](c2ccc(OCCO)cc2)N2[C@H](c3ccccc3)[C@H](c3ccccc3)OC(=O)[C@H]2[C@@H]1C(=O)O)C(=O)OC`, the composite z-score was 3.08 in assay [1]; 1.19 in [2]; 1.38 in assay [3]; 0.915 in [4]; 0.915 in assay [5]; 0.228 in [6]. Further, the composite z-score was 0.861 in [8]; 1.1 in assay [9]; 0.138 in [11]; 0.344 in assay [16]; 0.717 in assay [17]; 0.477 in [18]. Besides, the composite z-score in assay [19] turned out to be 0.538; in [20], 0.759. Moreover, the z-score in assay [7] is 0.161; in [10], -3.07 (inactive); in [12] it was -0.565 (inactive); in assay [13] it was -1.11 (inactive); in assay [14] it was -0.554 (inactive); in [15], 0.295 (inactive).
In the case of `C=CCOc1ccc([C@@H]2CC=C(C(=O)OCC)[C@H](c3cccc(Br)c3)N2S(=O)(=O)c2ccc(C)cc2)cc1`, the composite z-score in assay [1] is -0.296; in assay [2], 0.0511; in assay [3], -0.209; in assay [4], -0.161; in assay [5], 0.199; in assay [6], -0.0901. Besides, the composite z-score in assay [8] is -0.109; in assay [9], 0.268; in assay [11], 0.141; in assay [16], 0.414; in assay [17], -0.0831; in assay [18] it was 0.0699. Also, the composite z-score is 0.307 in assay [19] and 0.0537 in [20]. In addition, the z-score in [7] is 3.89; in [10], 0.594 (inactive); in assay [12] it was -4.43 (inactive); in assay [13], 0.681 (inactive); in assay [14] it was -0.424 (inactive); in [15], 0.165 (inactive).
With `O=C1NC(=O)C2C1C=CC(C(O)c1ccc(-c3ccccc3)s1)N2Nc1ccccn1` (stereo not given), the composite z-score in [1] was 0.322; in [2] it was 0.642; in [3], 0.0118; in assay [4], 0.347; in [5] it was 0.689; in [6], 0.0993. The composite z-score in assay [8] is 0.0042; in [9] it was 0.807; in assay [11], 0.368; in [16], 0.45; in assay [17], -0.0662; in assay [18], 0.351. The values for the composite z-score in assay [19] and in assay [20] were 0.898 and -0.0564, respectively. The z-score in assay [7] was 0.291; in [10], -0.86 (inactive); in assay [12] it was 0.429 (inactive); in [13], -0.505 (inactive); in assay [14], -0.329 (inactive); in assay [15] it was 0.0978 (inactive).
